TDP1 cell noCPT = qHTS for Inhibitors of human tyrosyl-DNA phosphodiesterase 1 (TDP1): qHTS in cells in absence of CPT | Potency, µM (titrated, usually from 46.2 µM), without a hit: at the top dose activity change, negative = growth inhibition, usual class: inhibitors | hit rate 15% among 420,000 | DT40 Tdp1-/- hTDP1 cells, no CPT, ATP luminescence, 48 h; further: potency means the concentration at half of the fitted maximal effect; nearly all actives have a fitted effect of over 55% in size
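Growth kinetics read by CellTiter-Glo luminescence after ≥48 hr at 37 °C. Cells: DT40 Tdp1-/- stably carrying human TDP1, 400 per well, compound exposure in the absence of CPT (DMSO vehicle).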
LDHA inh = inhibitors of human lactate dehydrogenase A; activity change, % (values are at about 110 or 230 µM); AID 1347041; hit rate 0.15% among 480,000; purified LDHA, NADH/diaphorase-resazurin fluorescence; active compounds read low; P00338; in the data active means activity change below about -30%; inconclusive means mostly about -25% to -30%;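 further: plate controls were DMSO wells for no effect and wells without enzyme for full effect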
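Remaining NADH was detected by diaphorase (0.133 mg/mL) converting 37 µM resazurin to fluorescent resorufin, read at 0 and 20 minutes. The preceding 5-minute room-temperature reaction used 2 nM LDHA, 0.2 mM sodium pyruvate and 0.06 mM NADH at pH 7.4.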
IL1B secr inh = inhibitors of inflammasome signaling (IL-1 beta secretion) | THP-1 LPS/ATP IL-1B secretion, AlphaLISA, 16 h; active compounds read low | activity change, % at 57.5 µM | AID 743279 | hit rate 4.7% among 360,000; in the data active means activity change below about -50%; inconclusive means mostly about -30% to -49%
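Secreted IL-1B measured by AlphaLISA bead assay after 16 h compound exposure of THP-1 cells; compounds (final up to 57.5 uM) added 1 h before LPS (250 ng/mL) and ATP (1.25 mM) stimulation; lower signal means less secretion.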
TDP1 cell CPT = growth inhibition of DT40 Tdp1-/-;hTDP1 cells with camptothecin (screen for TDP1 inhibitors). Potency, µM (highest dose often 46.2 µM), inactives show top-dose activity change, negative = growth inhibition, usual class: inhibitors. hit rate 12% among 420,000. AID 686979. chicken DT40 Tdp1-/-;hTDP1 cells + 20 nM CPT, ATP luminescence, 48 h; further: potency means the concentration at half of the fitted maximal effect; nearly all actives have a fitted effect of over 55% in size
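Cell growth measured by CellTiter-Glo luminescence after a minimum 48 h, 37 C compound exposure with 20 nM CPT in Tdp1-knockout DT40 cells stably expressing hTDP1, seeded 400/well; qHTS titration format.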
RORgamma inh = inhibitors of mouse ROR gamma transcriptional activity; Potency, µM (highest dose often 53.6 µM), inactives show at the highest dose activity change, negative = inhibition, actives largely listed as inhibitors; P51450; hit rate 5.4% among 310,000; Drosophila S2 Gal4-RORgamma UAS-luciferase reporter, 20 h; further: potency means the concentration at half of the fitted maximal effect; nearly all actives have a fitted effect of over 60% in size
Target sequence (P51450 whole entry, looked up, the tested form may be a part): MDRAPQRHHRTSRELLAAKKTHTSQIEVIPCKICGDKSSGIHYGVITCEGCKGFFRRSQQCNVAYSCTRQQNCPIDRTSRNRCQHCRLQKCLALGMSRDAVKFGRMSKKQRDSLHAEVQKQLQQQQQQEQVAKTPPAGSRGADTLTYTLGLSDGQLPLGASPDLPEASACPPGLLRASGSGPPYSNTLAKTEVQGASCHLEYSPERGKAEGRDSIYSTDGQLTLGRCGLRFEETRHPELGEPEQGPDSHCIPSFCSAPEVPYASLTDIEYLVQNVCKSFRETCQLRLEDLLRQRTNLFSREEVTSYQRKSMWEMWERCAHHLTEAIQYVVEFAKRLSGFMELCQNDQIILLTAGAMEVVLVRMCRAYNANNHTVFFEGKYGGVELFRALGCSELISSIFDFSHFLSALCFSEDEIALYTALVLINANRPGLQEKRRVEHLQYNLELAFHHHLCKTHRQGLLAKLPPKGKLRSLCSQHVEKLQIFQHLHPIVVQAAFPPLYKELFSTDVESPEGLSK
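Drosophila S2 cells stably expressing Gal4-DBD/mouse RORγ fusion under metallothionein promoter plus UAS-luciferase; compound 1 h, then 700 uM CuSO4 induction for 20 h at ambient temperature; inhibition read as reduced luminescence.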
VP16 counter = inhibits Gal4-VP16 luciferase reporter, ROR gamma counter-screen; Drosophila S2 Gal4-VP16 UAS-luciferase, luminescence, 20 h; Potency, µM (series often up to 53.6 µM), without a hit: at the top dose activity, negative = inhibition, most hits filed as inhibitors; hit rate 3.5% among 310,000;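 further: Gal4-VP16 expression switched on by copper sulfate through the metallothionein promoter; potency means the concentration at half of the fitted maximal effect; nearly all actives have a fitted effect of over 50% in size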
Active calls of the source: *; ? = inconclusive; nt = no result shown; [ ] = dose if it differs, or a comment. Only some compounds are listed: those with a hit (about 18% of all), similar ones and a draw of the others. Unless noted, the call rests on the fitted dose curve; in most records, active means well fitted curve in the direction sought with a large enough effect; inconclusive means small, poorly fitted or top-dose-only effect, or another doubt; inactive means no such curve, though single readings can be large; an effect the other way counts as inactive or inconclusive. Unless noted, on the % scale 0 is the no-effect control and ±100 the full control effect.

SMILES	TDP1 cell noCPT	LDHA inh	IL1B secr inh	TDP1 cell CPT	RORgamma inh	VP16 counter
CCOc1ccccc1CNC(=O)c1cc(-c2ccc(Cl)s2)nc2ccccc12	13µM*	5	nt	-77%	nt	nt
COc1ccccc1N1CCN(C(=O)c2sc3nc(-c4ccc(F)cc4)cn3c2C)CC1	16µM*	2	?	23µM*	33%	-11%
CCCN(Cc1cccs1)C(=O)Nc1cc(C)ccc1OC	16µM*	5	nt	?	nt	nt
Cc1ccc(OCc2nnc(SCC(=O)C(C)(C)C)n2Cc2ccco2)cc1	16µM*	-2	-10	?	26%	-8%
CCOC(=O)COc1ccc(CC)cc1C(=O)c1ccn2nc(-c3ccc(Cl)cc3)cc2n1	21µM*	-6	nt	21µM*	nt	nt
Cc1cc(OC(F)F)ccc1NC(=O)Nc1ccc([N+](=O)[O-])cc1	18µM*	1	?	15µM*	-92%	?
O=C(c1cccs1)N1CCN(c2cccc(Cl)c2)CC1	-1%	-5	-14	-10%	2%[1.91 µM]	-1%
CCn1c(=N)n(CC(O)COc2cccc(C)c2)c2ccccc21 (stereo not drawn)	9.2µM*	4	?	15µM*	34%	-12%
Cc1ccc2[nH]c3c(=O)n(CC(=O)N4CC(C)CC(C)C4)ncc3c2c1 (stereo not drawn)	-10%	-4	-3	-17%	1%	-1%
N#Cc1ccc(CNc2cccc(Br)c2)c(F)c1	nt	-4	nt	nt	nt	nt
O=C(Cn1ccc2cc(S(=O)(=O)N3CCCCC3)ccc21)N1CCOCC1	nt	-2	nt	nt	nt	nt
COc1cccc(C(=O)NC2CCN(CC(=O)Nc3c(C)cc(C)cc3C)CC2)c1	nt	nt	nt	nt	?	13µM*
CC(C)(C)c1ccccc1NC(=O)c1cnn2c(C(F)F)cc(-c3ccccc3)nc12	-23%	-3	nt	-24%	nt	nt
O=C(CC(C(=O)c1ccccc1)c1ccccc1)c1ccccc1 (stereo not drawn)	21µM*	-6	?	?	nt	nt
CC(=O)c1c(C)[nH]c(C(=O)C(C)Sc2ccc3c(c2)OCCCO3)c1C (stereo not drawn)	nt	20	nt	nt	nt	nt
CCOC(=O)c1[nH]c(C)c(C(=O)Nc2cc(OC)ccc2OC)c1C	0.56µM*	-1	76	0.79µM*	-5%	-25%
COc1ccc(N(Cc2cccs2)C(=O)COc2cccc(Cl)c2)cc1	?	2	nt	?	nt	nt
COc1ccc(CN(C)C(=O)c2ccc(NS(=O)(=O)c3ccccc3)cc2)c(OC)c1	?	-4	-22	?	nt	nt
O=c1cc(CN2CCN(c3ccccc3F)CC2)c2cc(O)c(-c3ccccc3)cc2o1	6.5µM*	-3	32	?	-13%	-19%
COc1cc(OC)nc(Nc2nc(C(C)N)cs2)n1 (stereo not drawn)	?	-4	-2	?	nt	nt
O=C(Nc1ccc2nc(SCc3ccc(Br)cc3)sc2c1)C1CCCCC1	nt	0	nt	nt	nt	nt
CCOc1ccccc1N1CCN(Cc2cnc(-c3ccccc3)[nH]2)CC1	23µM*	-8	?	?	2%	9%
CC(C)Cc1ccc(C(C)C(=O)NC(c2ccccc2)c2ccccc2)cc1 (stereo not drawn)	nt	0	nt	nt	nt	nt
Cc1ccc(-n2nc(CO)c(C(=O)NCCCc3ccccc3)n2)cc1	23µM*	-2	nt	?	nt	nt
CCCc1ccc(NC(=O)C2CCCN(c3cnccn3)C2)cc1 (stereo not drawn)	21µM*	-7	-11	21µM*	11%	-14%
SMILES	TDP1 cell noCPT	LDHA inh	IL1B secr inh	TDP1 cell CPT	RORgamma inh	VP16 counter
O=C(c1ccc2[nH]ccc2c1)N1CCN(Cc2ccccc2)CC1	nt	-3	nt	nt	nt	nt
CC(=O)C1=C(O)CC(c2ccccc2)CC1=NCCc1c(C)[nH]c2ccc(C)cc12 (stereo not drawn)	?	0	1	?	-2%	-18%
CCS(=O)(=O)N1CCc2cc(C(=O)Nc3c(C)cc(C)cc3C)ccc21	nt	2	nt	nt	nt	nt
COc1cc(/C=C/C(=O)N2CCN(Cc3ccccc3)CC2)cc(OC)c1OC	18µM*	-3	4	-73%	-2%	0%
Cc1cccc(NS(=O)(=O)c2cc(NC(=O)Cc3n[nH]c(=O)c4ccccc34)ccc2C)c1	nt	-24	nt	nt	nt	nt
COc1ccc(Cc2n[nH]c(=S)n2-c2ccc3c(c2)OCCO3)cc1	?	0	31	-16%	8.9µM*	-1%
CCc1ccc(NC(=O)CN2CCN(Cc3ccccc3)S2(=O)=O)cc1	-24%	-4	nt	-17%	nt	nt
CNC(=O)NC(=O)CN(C)C1CCCCCC1	nt	8	nt	nt	nt	nt
COc1cc(-c2nn3c(-c4cc(-c5ccccc5)n[nH]4)nnc3s2)cc(OC)c1OC	8.9µM*	-12	nt	16µM*	nt	nt
O=C(Nc1cccc(F)c1)c1cccn2c(-c3ccc(F)cc3)nnc12	nt	0	nt	nt	nt	nt
S=C(NCc1ccco1)N1CCN(Cc2ccc(Cl)cc2Cl)CC1	23µM*	-1	?	?	14%	5%
O=C(CCOc1ccccc1F)N1CCN(c2ccccc2O)CC1	16µM*	5	14	?	?	17%[10 µM]
C#CC1(O)C(C)CN(C)CC1C (stereo not drawn)	nt	4	nt	nt	nt	nt
COc1ccc(SCC(=O)c2cc(C)c(OC(=S)N(C)C)c(C)c2)cc1	?	2	-20	21µM*	16%	-15%
Cc1ccc(C(=O)Nc2cccc(C(F)(F)F)c2)cc1NC(=O)c1nccn1C	3%	-4	76	2%	-6%	-14%
O=C1c2ccccc2C(=O)N1CCOc1ccccc1	-12%	-2	4	0%	nt	nt
Cc1ccc(S(=O)(=O)Nc2cc3c(cc2NCc2ccccc2)n(C)c(=O)n3C)cc1	16µM*	22	nt	9.2µM*	nt	nt
CCSc1ccc([C@@H]2[C@@H]3C(=O)N(C)C(=O)[C@@H]3[C@]3(C(=O)OC)CCCCN23)cc1	?	0	?	16µM*	nt	nt
Nc1ccc2nc(-c3cccs3)[nH]c2c1	?	9	4	21µM*	?	14%
COc1ccc(OCC(=O)Nc2ccccc2N2CCCCC2)cc1	1.6µM*	-1	3	1.6µM*	?	-7%

Screening results as filed in PubChem.
